The entries come from a sample that favours hits as a whole.
Tg IFNy HTS – T. gondii growth inhibition with IFN-gamma, primary screen, cell-based; Toxoplasma gondii growth in IFN-gamma-treated host cells; hits give low values; activity change, negative = inhibition, % (no concentration beside the values); actives 3.8% (n = 69,000); in the data active = activity change below about -70%, passing the limit was not always enough;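 note: host cells are HeLa cells infected with Toxoplasma gondii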
Numbers without * were called inactive; i = inactive.

SMILES | Tg IFNy HTS
CC(C)c1ccc(-n2cc(CN3C[C@H](O)[C@@H](N4CCN(C)CC4)C3)cn2)cc1 | 0
O=C(c1cc(-c2ccncc2)c2cnccc2n1)N1CCC(COc2ccccn2)CC1 | 10
COc1ccc(CNc2nc(SCc3ccc(F)cc3)nc3ccccc23)cc1 | -70
Cc1ccc(C2c3[nH]c4ccccc4c3CCN2C(=O)CCc2ccccc2)cc1 (configuration not stated) | -80*
C[C@H]1[C@H](C)CC[C@]2(C(=O)O)CC[C@]3(C)C(=CC[C@@H]4[C@@]5(C)CC[C@H](O)C(C)(C)[C@@H]5CC[C@]43C)[C@H]12 | -79*
CN1C(=O)C2(CC2C(=O)NC2CCC2)c2ccccc21 (configuration not stated) | -48
Oc1ccccc1-c1nc(-c2ccc3c(c2)CCO3)n[nH]1 | -40
Cc1ccc2cc(CN(CCO)CCO)c(=O)[nH]c2c1 | 5
C[C@H](CO)N1C[C@H](C)[C@H](CN(C)S(=O)(=O)c2ccccc2)OCCCC[C@H](C)Oc2ccc(NC(=O)Nc3ccc4c(c3)OCO4)cc2C1=O | 108
COc1ccc(-c2nc3c(n2O)CCc2nonc2-3)cc1 | 58
COc1ccc(-c2cnc3n2CCNC32CCN(C(=O)N3CCOCC3)CC2)cc1 | -50
Cc1cc(C(=O)N2CCC(c3nc(C(=O)N4CCSCC4)c(C)o3)CC2)no1 | -31
NC(=O)c1noc(CN2CCCCC2CCN2CCOCC2)n1 (configuration not stated) | 4
O=C1CCC2(CCN(Cc3cccs3)CC2)N1Cc1ccccc1 | 0
CC(C)Cc1nc(CN(C)C(=O)c2cc(C(C)C)on2)no1 | -12
CCc1nc(Cn2ccnc2-c2ccnn2-c2ccccc2)no1 | -51
CCc1nc(OCC(=O)N(CC)c2ccccc2)c2ccccc2n1 | -25
COCCC(=O)c1nc(-c2cn(Cc3ccccc3)c(C)n2)n2ccccc12 | 2
Cc1cc(C)n(CCC(=O)N2CCC(C(=O)NCc3ccccn3)CC2)c(=O)n1 | 5
Cc1ccsc1CN(C)Cc1ccc(C(=O)Nc2cnn(C)c2)cc1 | -84*
COc1ccccc1-c1nc(Cn2nnc(-c3nc(-c4ccc(C(F)(F)F)cc4)no3)c2C)c(C)o1 | -12
c1coc(CN2CC[C@@H]3C[C@H](c4nc(C5CC5)cs4)O[C@H]3C2)c1 | 147
CN1CCN(c2cc(C(=O)NCCS(=O)(=O)c3ccc(F)cc3)ccn2)CC1 | -24
CCOc1ccccc1-c1nc(Cn2ccn3nc(-c4ccc5c(c4)OCO5)cc3c2=O)c(C)o1 | 28
CCOC(=O)C1CCC(CNC(=O)N2CCC3(CC2)c2cccn2-c2ccc(C)cc2N3CC)CC1 (configuration not stated) | -10
SMILES | Tg IFNy HTS
COCC(=O)N1CC(C(=O)NCC2CC2)C2(CCOCC2)C1 (configuration not stated) | -36
Cc1nc(-c2ccccc2F)sc1C(=O)NCCS(=O)(=O)c1ccc(F)cc1 | -9
Cc1ccc(CNC(=O)Cn2ncc3c(N4CCOCC4)ncnc32)cc1C | 25
c1ccc(-c2nnc(-c3nc(NCCc4cccs4)c4ccccc4n3)o2)cc1 | -40
Cc1c(-c2ccnc(N)n2)nnn1-c1ccc(Cl)cc1Cl | -109*
Cn1nc(-c2ccc(-c3ccnc(SCc4ccccc4)n3)s2)cc1C(F)(F)F | -97*
Cc1cnn(Cc2nc(-c3ccc(NC(=O)c4cccc(C#N)c4)cc3)oc2C)c1 | -50
Cc1ccc(C)c(C(O)CN2CCN(c3nnc(C(F)(F)F)s3)CC2)c1 (configuration not stated) | 33
COc1cccc(C(=O)N2CCc3c([nH]c4ccccc34)C2c2ccc(C)cc2)c1 (configuration not stated) | -126*
COc1ccc(CCC(=O)N2CCC3(CC2)Nc2ccccc2-n2cccc23)cc1 | -115*
O=C(CCc1ccccc1)N1CCC2(CC1)Nc1cc(F)ccc1-n1cccc12 | 45
COCCN(C)c1ccc2ccc(C(=O)N3CCC(N(C)C)C3)cn12 (configuration not stated) | 1
C=CCN1C(=O)CCCC12CCCN(S(=O)(=O)Cc1ccccc1)C2 (configuration not stated) | -27
CCCCCCSc1nsc(NC(C)=O)n1 | 55
COCC1(N(C)C(=O)CCNC(=O)c2ccc(F)cc2)CC1 | 0
Cc1cnn(Cc2cccc(F)c2)c1NC(=O)CSc1ccncc1 | 4
Nc1nc(N)c(Cc2ccccc2)cc1Cc1ccccc1 | 160
Cc1noc(C)c1CN1CCC2(CCC(=O)N2CCN(C)C)CC1 | -82*
COc1ccccc1-c1cc(CNC(=O)c2cccc3ccnn23)on1 | -18
Cc1ccc(C)c(NC(=O)c2ccc(Nc3nnc(C)c4ccccc34)cc2)c1 | -88*
C=CC(=O)Nc1cccc(Nc2nc(Nc3ccc(Oc4ccnc(C(=O)NC)c4)cc3)ncc2F)c1 | -78*
COc1ccc(Nc2cc(C)nc3ccc(C)cc23)cc1 | -97*
CCc1nc(C2CC(=O)Nc3c2cnn3Cc2ccccc2Cl)c(C)[nH]1 (configuration not stated) | 7
O=C(NC[C@@H]1CCC[C@]2(CCNC2)O1)c1ccccc1 | -43
Cc1ccc2ccc(S(=O)(=O)c3ccc4ccc(C)cc4c3)cc2c1 | -69
SMILES | Tg IFNy HTS
CN(C)CCO[C@H]1CN(C(=O)c2ccc3c(c2)OCO3)[C@H]2COC[C@@H]12 | 0
CC(=O)Nc1ccc(C)c(NC(=S)Nc2ccc(Cl)c(Cl)c2)c1 | 23
COc1ccc(-c2ccc(NS(C)(=O)=O)nc2)c(OC)c1OC | -59
COc1cccc(CNC(=O)c2nc(Nc3ccc(C)cc3)c3ccccc3n2)c1 | -101*
Cc1c(Cl)cccc1NC(=O)Cn1c(=O)cc(-c2nc(C(C)C)no2)c2ccccc21 | 8
O=C(c1coc(COc2ccc3c(c2)OCO3)n1)N1CCCN2CCC[C@H]2C1 | -4
Cn1c2ccccc2c2n[nH]c(=O)nc21 | -105*
OCCn1ccnc1-c1ccc(-c2ccccc2Cl)o1 | 157
O=C(COCc1ccccc1)NCc1cnn2ccccc12 | -30
Cc1nc(-c2cccc(F)c2)sc1CCNC(=O)CN1C(=O)c2ccccc2C1=O | 15
O=C(C1CCC1)N1CCC2(CCCN2CC2CC2)CC1 | 23
O=C(Nc1ccc2c(c1)OCCO2)c1csc(-c2cccc3c2CCO3)n1 | 51
C[C@@H]1CCCCO[C@H](CN(C)S(=O)(=O)c2ccc(Cl)cc2)[C@@H](C)CN([C@@H](C)CO)C(=O)c2cc(NC(=O)Nc3ccc(C(F)(F)F)cc3)ccc2O1 | -20
CCc1ccc(S(=O)(=O)N2CCC3(CC2)Nc2cc(F)ccc2-n2cccc23)cc1 | -53
Cc1nc(-c2ccc(Cl)cc2)sc1CCNC(=O)COc1ccccc1 | 44
CN1CC[C@@]2(CN(S(=O)(=O)C3CC3)C[C@H]2c2ccccc2)C1=O | -5
Cc1ccc(NC(=O)Cn2ncc3c(N4CCOCC4)ncnc32)cc1F | -23
CCN1CC(n2cnc(-c3ccccc3)c2-c2cnn3cccnc23)CC1=O (configuration not stated) | 2
COc1ccccc1CNC(=O)c1nc(-c2ccc(C)cc2)n2c1CCCCC2 | -115*
CCC(C(=O)NCc1ccccn1)n1c2ccccc2c2cnn(C)c(=O)c21 (configuration not stated) | 11

From PubChem
